Anthrax LF inh2: Bacillus anthracis LF protease inhibitors, primary screen, biochemical, multiplex microsphere, MLPCN library; Lethal factor (Bacillus anthracis), P15917; multiplex microsphere protease cleavage assay; inhibition, % at 10 µM; hit rate 0.12% among 360,000; AID 588501, 2011
Target sequence (P15917 whole entry, looked up): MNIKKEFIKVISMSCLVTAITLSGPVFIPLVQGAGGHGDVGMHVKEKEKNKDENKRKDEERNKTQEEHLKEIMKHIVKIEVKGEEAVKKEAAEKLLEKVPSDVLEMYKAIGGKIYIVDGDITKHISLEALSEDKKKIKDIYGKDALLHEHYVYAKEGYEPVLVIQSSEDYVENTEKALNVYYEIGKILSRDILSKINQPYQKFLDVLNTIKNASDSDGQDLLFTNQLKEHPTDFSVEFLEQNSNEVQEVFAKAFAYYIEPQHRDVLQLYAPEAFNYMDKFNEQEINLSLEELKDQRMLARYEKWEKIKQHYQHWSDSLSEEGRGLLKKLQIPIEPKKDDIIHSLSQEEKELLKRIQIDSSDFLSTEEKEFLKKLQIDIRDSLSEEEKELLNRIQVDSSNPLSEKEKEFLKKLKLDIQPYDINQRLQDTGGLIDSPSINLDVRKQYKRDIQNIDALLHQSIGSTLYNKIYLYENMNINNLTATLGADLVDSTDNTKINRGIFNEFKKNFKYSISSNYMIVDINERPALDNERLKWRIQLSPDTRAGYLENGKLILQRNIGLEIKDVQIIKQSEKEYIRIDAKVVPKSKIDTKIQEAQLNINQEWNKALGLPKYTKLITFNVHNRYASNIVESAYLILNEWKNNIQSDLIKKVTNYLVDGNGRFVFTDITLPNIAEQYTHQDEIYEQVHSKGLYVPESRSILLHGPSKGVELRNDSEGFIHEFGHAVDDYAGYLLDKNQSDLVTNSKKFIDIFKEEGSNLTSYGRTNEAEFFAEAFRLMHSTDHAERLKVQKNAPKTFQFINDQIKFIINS
BoNT-A LC inh2: BoNT/A light chain protease inhibitors, primary screen, biochemical, flow cytometry, MLPCN library; multiplex microsphere protease substrate cleavage; hit rate 0.17% among 360,000; Botulinum neurotoxin type A light chain protease (Clostridium botulinum A str. ATCC 3502); inhibition, % at 10 µM
BoNT-F LC inh: BoNT/F light chain protease inhibitors, primary screen, biochemical, flow cytometry, MLPCN library. hit rate 0.22% among 360,000. Multiplex microsphere protease cleavage assay. AID 588497, 2011. inhibition, % at 10 µM. Botulinum neurotoxin type F light chain protease (Clostridium botulinum); in the data active = inhibition above about 35%, passing the limit was not always enough; inconclusive = no clear call, values can overlap the other calls
Bead autofluor: flagged as autofluorescent in microsphere protease counterscreen; fluorescence intensity (no concentration beside the values); compound autofluorescence counterscreen, microsphere flow cytometry; stronger effect = higher value; hit rate 3.1% among 360,000; AID 624483; in the data active = fluorescence intensity above about 16000; inconclusive = no clear call, values can overlap the other calls
BJeLR viability: MLPCN primary cell-based screen for lethality selective to Ras in HRASV12 cells | BJeLR (HRASV12) viability, CellTiter-Glo ATP luminescence, 48 h | inhibition, % (test concentration not listed) | hit rate 0.17% among 300,000 | AID 1554, 2009; in the data active = inhibition above about 50%; inconclusive = no clear call, values can overlap the other calls
Of the large screens only hits and unclear results are named; the others gave an inactive call. An excerpt weighted towards active compounds, which were near 3.5% of everything screened. Rule as the data show it, unless noted: active = inhibition above about 30%; inconclusive = no clear call, values can overlap the other calls; inactive = below that.

COc1ccccc1NC(=O)c1ccccc1-c1nc(-c2ccccc2OC)no1	Bead autofluor 21774
O=C1/C(=C/C=C/c2ccccc2)Oc2c1ccc(O)c2CN1CCN(CCO)CC1	none
O=C(NCCCN1CCN(Cc2ccccc2)CC1)C1CCN(S(=O)(=O)N2CCC3(CC2)OCCO3)CC1	Bead autofluor 21569
CCn1c(SCC(N)=O)nc2sc3c(c2c1=O)CCN(C)C3	none (no result: Anthrax LF inh2, BoNT-A LC inh2, BoNT-F LC inh, Bead autofluor)
Cc1cc(C)c(S(=O)(=O)c2c(C)cccc2C)c(OCC(C)C)n1	Bead autofluor 23555
CCCCOc1cccc2c(=O)n(CC(=O)Nc3ccc4c(c3)OCCO4)ccc12	none (no result: BJeLR viability)
COc1ccccc1-c1nc(C#N)c(N2CCN(c3cccc(Cl)c3)CC2)o1	Bead autofluor 25154
O=C(C[n+]1cc(Br)cc2ccccc21)c1ccc(Br)cc1	Anthrax LF inh2 45.3, BoNT-A LC inh2 120.0
O=C(N/N=C/c1cccc(Cl)c1Cl)Nc1ccccc1	none
C=CCn1c(SCC(=O)c2ccc(Br)cc2)nnc1C(CC(C)C)NC(=O)c1cccs1 (stereo not drawn)	BoNT-A LC inh2 inconclusive, Bead autofluor 22563
CC1C/C(=N/NC(=O)c2cccc(F)c2)c2ccc(O)cc2C1 (stereo not drawn)	Bead autofluor 20922
COc1cccc(C(=O)Nc2ncc3c(n2)CC(c2ccc(OC)cc2OC)CC3=O)c1 (stereo not drawn)	BoNT-A LC inh2 inconclusive, Bead autofluor 24133
COC(=O)c1[nH]c2cccc(OC)c2c1NC(=O)CN(C)CC1OCCO1	Bead autofluor 16319
O=C(c1ccc(C(F)(F)F)cc1)c1c[nH]c(C(=O)NCCCn2ccnc2)c1	BoNT-A LC inh2 inconclusive, Bead autofluor 19564
Cc1ccc(NC(=S)NNC(=O)c2c([N+](=O)[O-])c(C)nn2C)cc1	Bead autofluor 23365
Oc1ccccc1-c1cc(C(F)(F)C(F)F)nc(-c2ccccc2)n1	none
Brc1ccc(Cn2c(-c3cncs3)nc3ccccc32)cc1	none
c1ccc(OCCSc2nnnn2-c2ccccc2)cc1	none
COc1ccc(/C=C/C(=O)N(Cc2ccccc2)c2ccccn2)cc1OC	none
CN(C)c1nc(SCCOC(=O)COc2ccc(Cl)cc2Cl)nc(N(C)C)n1	BoNT-A LC inh2 inconclusive
CCOC(=O)N1CCN(C(=O)c2ccc3c(=O)n(Cc4ccccc4OC)c(=S)[nH]c3c2)CC1	Bead autofluor 16581
COc1ccc(NC(=O)c2cc(C3CCCCN3S(=O)(=O)Cc3ccccc3)on2)cn1 (stereo not drawn)	none (no result: BJeLR viability)
O=C(Nc1ccc(F)cc1)c1sccc1SCc1cccc(C(F)(F)F)c1	BoNT-A LC inh2 inconclusive, Bead autofluor 26797
CC(C)(C)NC(=O)C1CCN(c2ccc(S(=O)(=O)N3CCOCC3)cc2Cl)CC1	none
CCCNC(=O)C1(C)CCN(C(=O)Cc2ccc(OC)c(OC)c2)C1 (stereo not drawn)	none (no result: BJeLR viability)
CCCCn1c(SCC(N)=O)nnc1-c1ccco1	Bead autofluor 22326
CCCn1cnc2cc(NCc3cccc(OC)c3O)ccc21	Bead autofluor 19022
COc1ccc2cc(CN(C(=O)Nc3ccccc3)C3CCCC3)c(=O)[nH]c2c1	Bead autofluor 23679
O=C(O)CCc1ccc(-c2cccs2)n1-c1ccc(C(=O)O)cc1	none
Cc1ccc2nsnc2c1S(=O)(=O)NCc1cccnc1	Bead autofluor 22869
COc1ccc(NC(=O)Cc2ccc(Cl)cc2)cc1NC(=O)c1ccco1	BoNT-A LC inh2 inconclusive, Bead autofluor 21196
CCOC(=O)C(CC)c1cc2n(c(=O)c1C#N)CCC21OCCO1 (stereo not drawn)	none (no result: BJeLR viability)
COc1ccc(CN2CCN(c3ccccn3)CC2)c(OC)c1	none
O=C1NC2(CCCCC2)N=C1c1ccc(F)cc1	Bead autofluor 22118
COc1cc(C)c(S(=O)(=O)N2CCN=C2c2ccccc2)cc1C	none
CN(C)c1ccc(/C=C(\C#N)C(=O)Nc2nc3c(s2)CCN(Cc2ccccc2)C3)cc1	BoNT-F LC inh 58
Cc1ccc(CNC(=O)CCn2nc(-c3ccc(Cl)cc3)ccc2=O)cc1	Bead autofluor 18881
Cc1cccn2cc(-c3ccc(S(=O)(=O)N4CCOCC4)cc3)nc12	Bead autofluor 23299
Cc1ccc(N(CN2CCCC2=O)C(=O)c2ccc(OC(C)C)cc2)cc1	BoNT-A LC inh2 inconclusive, Bead autofluor 19242
CCC(=O)Nc1ccc(Oc2ccc3c(c2)C(=O)N(c2ccc(O)cc2)C3=O)cc1	BoNT-A LC inh2 inconclusive, Bead autofluor 21982
CCOc1ccc(NC(=O)CSc2nccn(-c3ccc4c(c3)OCCO4)c2=O)cc1	Bead autofluor inconclusive
CCOc1ccc(-c2cc(C(=O)NCc3cc(OC)cc(OC)c3)[nH]n2)c(C)c1	none (no result: BJeLR viability)
